Screens: PubChem, National Center for Advancing Translational Sciences (NCATS)
Rows were chosen to be rich in hits. Some 3.7% of all compounds tested hit in one or more screens of this group.
WRN inhibitor: WRN helicase (human) inhibition | hit rate 0.46% among 360,000 | Q14191 | Potency, µM (titrated, usually from 114 µM), without a hit: top-dose activity change, negative = inhibition, most hits filed as inhibitors | WRN helicase unwinding, fluorescent forked duplex, kinetic | AID 651768; also: potency is read from the fitted curve at half-maximal effect; % is scaled to controls: 0 for no effect and ±100 for the full control effect; nearly all actives have a fitted effect of over 55% in size
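Kinetic red-fluorescence monitoring (525/598 nm) tracks WRN helicase activity after 100 nM fluorophore-quencher forked duplex and 2 mM ATP are added to 20 nM enzyme pretreated 15 min at room temperature with compound.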
TCR act: activates T cell receptor signaling. primary human leukocytes, anti-CD3, IL-2 HTRF, 48 h. Potency, µM (series often up to 9.22 µM), without a hit: at the highest dose activation of IL-2 secretion, most hits filed as activators. 330,000 tested, under 10 active. AID 504894; also: % of control where 0% means no effect
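48 hr co-incubation of compounds, a-CD3 beads and primary human leukocytes; IL-2 quantified homogeneously by HTRF with anti-IL-2 K and d2 conjugates.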
PLK1 PBD inh: PLK1 (human) polo-box domain binding inhibition. P53350. AID 720504. Plk1 PBD binding of FITC phosphopeptide, fluorescence polarization. Potency, µM, for the others: max response, negative = inhibition, usual class: inhibitors. hit rate 2.8% among 360,000; also: potency is read from the fitted curve at half-maximal effect; series mostly up to about 57 µM; % is scaled to controls: 0 for no effect and ±100 for the full control effect; nearly all actives have a fitted effect of over 65% in size
Target sequence (P53350 whole entry, looked up, the tested form may be a part): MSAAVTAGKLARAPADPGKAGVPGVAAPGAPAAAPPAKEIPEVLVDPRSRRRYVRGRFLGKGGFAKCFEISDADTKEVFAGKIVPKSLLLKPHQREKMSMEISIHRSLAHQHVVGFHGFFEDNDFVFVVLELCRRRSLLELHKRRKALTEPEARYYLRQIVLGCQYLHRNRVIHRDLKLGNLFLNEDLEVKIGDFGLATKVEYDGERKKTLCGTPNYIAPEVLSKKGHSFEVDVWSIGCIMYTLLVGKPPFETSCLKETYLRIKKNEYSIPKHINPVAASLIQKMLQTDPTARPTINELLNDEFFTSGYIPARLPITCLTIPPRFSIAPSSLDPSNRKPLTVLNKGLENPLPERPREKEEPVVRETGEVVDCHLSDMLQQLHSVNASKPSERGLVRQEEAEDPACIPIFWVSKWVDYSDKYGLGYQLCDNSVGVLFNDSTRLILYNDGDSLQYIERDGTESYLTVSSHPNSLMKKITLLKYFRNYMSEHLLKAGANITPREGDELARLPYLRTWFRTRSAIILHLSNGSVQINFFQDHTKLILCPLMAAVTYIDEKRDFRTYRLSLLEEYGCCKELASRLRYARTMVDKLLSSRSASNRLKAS
FEN1 inh: blocks human flap endonuclease 1. Recombinant FEN1 flap cleavage, fluorescence, 15 min. Potency, µM (highest dose often 114 µM), for the others: at the top dose activity change, negative = inhibition, actives largely listed as inhibitors. hit rate 0.35% among 390,000. AID 588795; also: potency is read from the fitted curve at half-maximal effect; % is scaled to controls: 0 for no effect and ±100 for the full control effect; nearly all actives have a fitted effect of over 65% in size
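Recombinant FEN1 (10 nM) was preincubated with pin-transferred compounds for 15 min at room temperature, then flap DNA substrate (50 nM final) was added. Plates were read at 0 and 15 min, and normalized concentration–response data were fitted to a four-parameter Hill equation.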
PI5P4Ka inh: blocks human PI5P4K alpha kinase activity. max response, %. PI5P4Kalpha enzyme, ADP-Glo luminescence, 60 min; active compounds read low. P48426. hit rate 1.2% among 330,000. AID 652105; active = max response of -50% or lower; inconclusive = between -30% and -50%; inactive = -30% or higher; also: value at the top dose of about 77 µM; % is scaled to controls: 0 for no effect and ±100 for the full control effect
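Controls without substrate or without enzyme flank wells where PI5P4Kalpha converts substrate using 5 microM ATP (final). Incubation lasts 60 minutes at room temperature; ADP formed is read by ADP-Glo luminescence.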
VDR inhibitor: blocks the human vitamin D receptor. AID 504847. VDR-SRC2-3 peptide fluorescence polarization, 2 h. Potency, µM, without a hit: max response, negative = inhibition, hits mostly inhibitors. P11473. hit rate 0.93% among 400,000; also: potency is read from the fitted curve at half-maximal effect; % is scaled to controls: 0 for no effect and ±100 for the full control effect
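Signal is fluorescence polarization, reporting how far test compounds block the interaction of VDR with the SRC2-3 coregulator peptide after a 2 h room-temperature incubation.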
Numbers without * were called inactive; ? = inconclusive; . = no result given; ! = not confirmed by another sample; [ ] = dose if it differs, or a comment. Unless noted, calls follow the shape of the dose curve; as a rule, active = well fitted curve in the direction sought with a large enough effect; inconclusive = small, poorly fitted or top-dose-only effect, or another doubt; inactive = no such curve, though single readings can be large; an effect the other way counts as inactive or inconclusive.

SMILES | WRN inhibitor | TCR act | PLK1 PBD inh | FEN1 inh | PI5P4Ka inh | VDR inhibitor
Cc1ccc(C(=S)N2CCN(Cc3ccccc3)CC2)s1 | -20% | -1% | 3µM* | -10% | 3 | ?
COc1ccc(/C=C2\N=C(c3c(-c4ccccc4)noc3C)OC2=O)cc1OC | -9% | 4% | -2% | -16% | -1 | 14%
Fc1ccc(CCNc2ncnc3nc[nH]c23)cc1 | . | . | . | -11% | . | -12%
CCOC(=O)Cc1nnc(NC(=O)C(CC)Sc2nncn2C)s1 (stereo unspecified) | 1% | -6% | -5% | -20% | -1 | -14%
O=C(C1CC(=O)N(c2ccc(F)cc2)C1)N1CCCCC1 (stereo unspecified) | 7% | 5% | -11% | -1% | -3 | -15%
Cc1noc(NS(=O)(=O)c2ccc(NC(=O)CSc3ncccn3)cc2)c1C | 3% | 6% | -11% | 0% | -7 | -17%
CCOc1ccc(CNC(=O)Cn2ncc3c(=O)oc4ccc(C)cc4c32)cc1 | . | . | . | -5% | . | -20%
N#CCCN(Cc1cccnc1)C(=S)NC(=O)c1ccco1 | 2% | 3% | -5% | -6% | 1 | -7%
Cc1ccc(CCNC(=O)Cn2ncc3c(=O)oc4ccccc4c32)cc1 | . | . | . | 15% | . | -14%
O=C(O)c1ccc2c(c1)[C@@H]1C=CC[C@@H]1[C@H](c1ccccn1)N2 | 35µM* | -3% | ? | 32µM* | . | ?
Cc1cccc(N2C(=O)C3CCCN3C2=S)c1C (stereo unspecified) | -6% | 3% | ? | 4% | 9 | 12%
CCC(C)Nc1nc(-c2ccc3c(c2)NC(=O)CO3)cs1 (stereo unspecified) | -9% | -7% | 30µM* | -2% | 3 | -19%
O=C(Oc1ccccc1)c1ccc(NC(=O)c2ccco2)cc1 | -17% | -3%[46.1 µM] | 24µM* | -14% | -20 | -22%
CC(C)NC(=O)CN1C(=O)CSc2ccc(S(=O)(=O)N3CCCC3)cc21 | -3% | -3% | 24µM* | -10% | -3 | -15%
O=C(Nc1ccccc1)Nc1ccc2nnsc2c1 | -27% | 1% | 30µM* | -5% | -9 | -26%
COCCCNc1ncnc2c1cnn2-c1ccc(F)cc1 | . | . | . | 1% | . | 7%
CCn1c(=S)sc2nc(C)sc21 | -7% | 1% | 21µM* | -1% | . | ?
CCn1c(OC)nc2c1c(=O)n(C)c(=O)n2C | 5% | -4% | 2% | 6% | -5 | -13%
O=C(O)C1Nc2c(Cl)cc(Cl)cc2C2C=CCC12 (stereo unspecified) | 10µM* | 7% | 7.5µM* | 22µM* | -99* | ?
c1ccc(-c2ccc(OCCN3CCCC3)cc2)cc1 | . | . | . | . | . | -9%
Cc1cc2c(cc(C(=O)OCC(=O)NC3CCCCC3)n2C)o1 | ? | 0% | 27µM* | -16% | -16 | ?
CCc1ccc(S(=O)(=O)c2cn(Cc3ccccc3)c3cc(F)c(F)cc3c2=O)cc1 | . | . | . | -6% | . | -9%
O=C(O)c1ccccc1NS(=O)(=O)c1cccc(C(F)(F)F)c1 | -9% | 5% | -6% | 0% | . | -3%
CCN(CC)CCC(=O)N1c2ccccc2Sc2ccc(Cl)cc21 | -4% | 0% | 3% | -3% | 1 | 50µM*!
COc1ccc(N=C2NC(=O)CS2)c([N+](=O)[O-])c1 | 9% | 0% | 27µM* | 0% | -1 | -2%
SMILES | WRN inhibitor | TCR act | PLK1 PBD inh | FEN1 inh | PI5P4Ka inh | VDR inhibitor
CCCCN(CCCC)CC(O)c1cc(Cl)cc2c1-c1ccc(Cl)cc1C2=Cc1ccc(Cl)cc1 (stereo unspecified) | . | . | . | -15% | . | .
COc1cc(/C=C2/C(=N)N3N=C(C(C)C)SC3=NC2=O)ccc1OS(=O)(=O)c1ccccc1 | -8% | 3% | 38µM* | 0% | ? | 56µM*
CC(OC(=O)c1cccc(O)c1)C(=O)N(C)Cc1ccccc1 (stereo unspecified) | -10% | 0% | 5% | -3% | -7 | -9%
CCOCCCn1c(SCC(=O)Nc2ccc(C(C)C)cc2)nc2c(sc3ccccc32)c1=O | . | . | . | 14% | . | -6%
O=C(CCS(=O)(=O)c1ccc2c(c1)NC(=O)CO2)NCCc1ccccc1 | -9% | -1% | 19µM* | -1% | 3 | ?
CSc1ccc(C2C(C#N)=C(N)Oc3c2ccc(=O)c2c(C)oc(C)c32)cc1 (stereo unspecified) | ? | 4% | -14% | ? | -65* | 11%
COC1=CC(=O)c2ccccc2C1=O | 12% | 0% | -19% | 10µM* | 4 | -14%
CN=C1C=CC(=C(c2ccc(N(C)C)cc2)c2ccc(N(C)C)cc2)C=C1 | . | . | . | . | . | 40µM*
O=C(O)c1cc(N/N=C/c2ccc(N3CCOCC3)s2)ccc1Cl | ? | -11%[46.1 µM] | ? | ? | -56* | -28%
COC(=O)CC1=NN(c2ccccc2)C(=O)/C1=C\c1ccc(OC)cc1 | 50µM* | -1%[46.1 µM] | 2.7µM* | -13% | -5 | -25%
O=C(Nc1cccc(O)c1)c1ccc2c(c1)C(=O)N(Cc1ccco1)C2=O | -18% | 4% | -7% | -7% | -26 | -2%
Cc1ccc(C)c(NC(=O)CSc2nc3[nH]ncc3c(=O)[nH]2)c1 | 5% | 1%[46.1 µM] | -6% | 7% | -12 | -10%
O=C1NC(=O)C2(N1)C(=O)c1cccc3cccc2c13 (stereo unspecified) | -15% | . | 11µM* | . | 0 | .
COc1cc(/C=N/NC(=O)c2sc(N)c(C#N)c2C)ccc1O | ? | 0% | -9% | -18% | -84* | 11%
N#C/C(=C\c1coc2ccc(O)cc2c1=O)C(=O)Nc1nc2ccccc2s1 | 56µM* | -3% | ? | ? | -101* | ?
COCCNc1nc(NCCOc2ccccc2Cl)c2sc(-c3ccccc3)cc2n1 | 3% | . | -4% | . | ? | .
O=C(NCCC1=CCCCC1)C1CCN(C(=O)N2CCOc3ccccc32)CC1 | . | . | . | -5% | . | 11%
CCc1ccc[n+](-c2[nH]c(=O)sc2/C=N/NC([S-])=Nc2ccccc2)c1 | ? | 0%[46.1 µM] | 21µM* | 7% | ? | ?
CCN1C(=NCCCOC(C)C)N[C@@H](CCc2ccccc2)[C@H](C(=O)NCCCOC(C)C)[C@H]1C | 2% | 0% | 24µM* | -1% | -3 | -21%
CCCCn1c(-c2cc(Cl)ccc2OC)n[nH]c1=S | 0% | -2% | -20% | 1% | . | 7%
O=C(Nc1ccc(F)cc1)c1nc2c(nnn2Cc2cccc3ccccc23)c(=O)[nH]1 | -10% | 1% | 24µM* | -10% | -4 | 26%
CCOC(=O)CS(=O)(=O)c1nc(-c2ccc(F)cc2)cc(C(F)(F)F)n1 | 50µM* | -10% | 5.3µM* | 4% | -11 | ?
O=C(Nc1ccc(Cl)cc1)Nc1ccccc1C(=O)O | -11% | -13% | -5% | -4% | 3 | -7%
COc1ccc2[nH]cc(C(=O)CNc3nccs3)c2c1 | . | . | . | -10% | . | .
Cc1ccc(-c2nn(-c3ccccc3)cc2C=C2SC(=S)N(CCS(=O)(=O)O)C2=O)cc1 | 20µM* | . | 11µM* | . | -89* | .
CCC(C)NC(=O)C1CCC(CNS(=O)(=O)c2ccc3c(c2)N(C(C)=O)CCO3)CC1 (stereo unspecified) | 5% | -8% | 27µM* | 6% | -12 | -30%
COc1cccc(-n2cc(C(=O)Oc3cccc(C(F)(F)F)c3)c3ccccc3c2=O)c1 | . | . | . | -7% | . | -1%
